Activity calls are given as the source filed them. No rule for the calls is given here.

Pantothenate synthetase (Mycobacterium tuberculosis (strain ATCC 25618 / H37Rv)), sequence (P9WIL5 whole entry, looked up): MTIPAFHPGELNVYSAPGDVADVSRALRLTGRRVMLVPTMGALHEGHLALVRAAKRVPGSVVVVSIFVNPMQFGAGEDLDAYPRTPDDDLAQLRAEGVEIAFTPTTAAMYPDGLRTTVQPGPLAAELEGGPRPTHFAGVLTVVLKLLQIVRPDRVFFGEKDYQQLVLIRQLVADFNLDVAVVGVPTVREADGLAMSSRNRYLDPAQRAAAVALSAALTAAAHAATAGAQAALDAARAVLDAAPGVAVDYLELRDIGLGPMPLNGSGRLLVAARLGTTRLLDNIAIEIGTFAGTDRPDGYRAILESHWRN

The assay addresses Pantothenate synthetase (Mycobacterium tuberculosis (strain ATCC 25618 / H37Rv)) (UniProt P9WIL5). Put plainly: Recombinant Mtb pantothenate synthetase (PanC) inhibitors, coupled enzyme, confirmatory (AID 375).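 Also: 0% = full reaction with vehicle and 100% = no enzyme background.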 Particulars: coupled enzyme assay; at 10 µM, stronger effect = higher value.
`CC1CCN(C(=O)CSc2nnc(Cc3cc(=O)[nH]c(=O)[nH]3)n2-c2ccc(Cl)cc2)CC1`: the inhibition – broadly, how much of the control response was suppressed – was 4% (inactive).

Consider `O=C(Nc1nc(-c2ccc(S(=O)(=O)N3CCCC3)cc2)cs1)C1COc2ccccc2O1` (stereo not given), for which the inhibition was 0% (inactive).

For `O=c1c2cn[nH]c2nc(SCc2ccc3c(c2)OCCO3)n1-c1ccccc1`, the inhibition is 3% (inactive).

With `C=CCn1c(SCC(=O)Nc2ccccc2OC)nnc1-c1ccccn1`, the inhibition was 3% (inactive).

Regarding `COc1ccc(OC)c(C2C(C#N)=C(N)Oc3cc(C)[nH]c(=O)c32)c1` (stereo not given), the inhibition is 0% (inactive).

Regarding `CCOC(=O)C1=C(C)N=C2SCCC(=O)N2C1c1cc(Br)ccc1OC` (stereo not given), the inhibition is 5% (inactive).

Consider `O=C(c1ccco1)N1CCN(c2nc(C(F)(F)F)nc3c2nnn3Cc2ccccc2)CC1`, for which the inhibition was 0% (inactive).

`Cc1cccc(OCC(=O)Nc2ccccc2N2CCN(C(=O)C(C)C)CC2)c1C`: the inhibition was 5% (inactive).

Turning to `CCOC(=O)c1ccc(N2C(=O)CC(N3CCN(C/C=C/c4ccccc4)CC3)C2=O)cc1` (stereo not given), the inhibition was 2% (inactive).

For `Cc1ccc(C(C(=O)NC(C)(C)C)N(C(=O)c2csnn2)c2cccc(F)c2)o1` (stereo not given), the inhibition was 0% (inactive).

Turning to `CC(=O)Nc1ccc(S(=O)(=O)N2CCN(C(C)CCc3ccccc3)CC2)cc1` (stereo not given), the inhibition is 2% (inactive).

Consider `CCCCCC(=O)N(CN1C(=O)CCC1=O)c1ccccc1`, for which the inhibition is 5% (inactive).

Consider `CC1(C)Cc2noc(N)c2C(C)(C)N1OC(=O)c1cccs1`, for which the inhibition was 0% (inactive).

On to `Cc1nc(NC(=O)c2csc3ccccc23)sc1C`, for which the inhibition was 0% (inactive).

For the molecule `COc1cccc2cc(C(=O)Nc3cccnc3N3CCOCC3)c(=O)oc12`, the inhibition was 0% (inactive).

As to `Fc1ccccc1Cn1nnc2c(-n3ccnc3)ncnc21`, the inhibition is 0% (inactive).

In the case of `Cc1ccc(CNC(=O)c2coc(=O)c3ccccc23)o1`, the inhibition is 0% (inactive).

With `OC1(c2cccc(C(F)(F)F)c2)CCNCC1`, the inhibition was 4% (inactive).

As to `Cc1cc(S(=O)(=O)NC2CCCCC2)ccc1OCC(=O)NCc1ccccn1`, the inhibition is 0% (inactive).

Consider `O=S(=O)(c1ccccc1)N1CCSC1c1ccco1` (stereo not given), for which the inhibition was 3% (inactive).

Regarding `Cc1nc2ccc(NC(=O)N3CCC(c4ccccc4)C3)cc2nc1C` (stereo not given), the inhibition was 0% (inactive).

Consider `CCOc1ccc2c(O)csc2c1`, for which the inhibition was 0% (inactive).

Regarding `Cc1ccc(-n2c3c(cc(C(=O)NCCCN4CCOCC4)c2=O)C(=O)CC(C)(C)C3)cc1`, the inhibition was 0% (inactive).

`O=C(Oc1cccc2cccnc12)c1cccc(-n2cnnn2)c1`: the inhibition was 0% (inactive).

`CCOC(=O)c1[nH]c2cc(OC)c(OC)cc2c1NC(=O)C(C)N1CCN(Cc2ccccc2)CC1` (stereo not given): the inhibition was 1% (inactive).

As to `c1ccc(CCn2nnnc2C(c2cccs2)N2CCOCC2)cc1` (stereo not given), the inhibition is 1% (inactive).

As for `O=C(NC1CC1)c1cccc(Nc2ccc(-c3ccc4c(c3)OCCO4)nn2)c1`, the inhibition was 1% (inactive).

As to `COC(=O)c1[nH]c2ccc(C)cc2c1NC(=O)CN1CCC(C)CC1`, the inhibition is 0% (inactive).

For `CCN(CC)S(=O)(=O)c1ccc(Cl)c(C(=O)OC)c1`, the inhibition was 8% (inactive).

Regarding `COc1ccc(C2=NO[C@@H]3C(=O)N(c4ccc5c(c4)OCCO5)C(=O)[C@H]23)cc1OC`, the inhibition is 3% (inactive).

Turning to `CC(C)OC(=O)c1ccc(NC(=O)C2C3CC4OC(=O)C2C4C3)cc1` (stereo not given), the inhibition is 7% (inactive).

In the case of `C=CCOC(=O)COc1ccc2c(C)c(C)c(=O)oc2c1C`, the inhibition was 0% (inactive).

Take `CN(CC(=O)Nc1ccc2c(c1)OCCO2)S(=O)(=O)c1ccc(Br)s1`: the inhibition is 6% (inactive).

Turning to `Clc1ccc(-n2ncc3c(NCCCn4ccnc4)ncnc32)cc1`, the inhibition was 0% (inactive).

As to `O=C(Cn1c(=O)[nH]n(-c2ccccc2)c1=O)N1CCCc2ccccc21`, the inhibition was 0% (inactive).

As to `CC(C)CCNC(=O)NC(=O)CSc1nnc(-c2ccccc2F)n1N`, the inhibition was 0% (inactive).

As for `C=CC(O)(C#CCN(CC)CC)c1ccccc1` (stereo not given), the inhibition is 3% (inactive).

For the molecule `N#Cc1c(-c2ccccc2)nc(SCc2nc(N)nc(N3CCCCC3)n2)[nH]c1=O`, the inhibition is 9% (inactive).

On to `CCCOC(=O)C1C2C=CC3(CN(c4cccc(Cl)c4)C(=O)C13)O2` (stereo not given), for which the inhibition is 0% (inactive).

`O=C(Cc1ccsc1-c1ccccc1)NO`: the inhibition was 0% (inactive).
